Screening results deposited in PubChem BioAssay by several laboratories.
In the library only some 4.1% were active in any assay of this set; here they are far more common.
MRP-1 activ – H69AR viability gain despite doxorubicin, primary screen, MRP-1 activator project, H69AR cells, CellTiter-Glo | viability rescue | viability increase, % at 10 µM | 140,000 compounds, 0.61% hits;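 active = viability gain under doxorubicin at or above a set limit, the compound median plus 3 SD, cut at about 4.7% in these data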;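 also: MRP-1 overexpressing cells given doxorubicin 25 µM after compound pretreatment; 18-22 h compound pretreatment then 72 h with doxorubicin before readout; 0% = doxorubicin-only wells and 100% = vehicle-treated cells without doxorubicin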
Cav32 inh – Cav3.2 calcium influx blockers – cell-based, Fluo-4 calcium fluorescence, FDSS, MLSMR library, primary screen. Voltage-dependent T-type calcium channel subunit alpha-1H (Homo sapiens), O95180. Cav3.2-expressing cells; stronger effect = lower value. B-score at 10 µM. 100,000 compounds, 4% hits;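 active = single-dose well whose peak fluorescence ratio is a statistical outlier from its plate by either plate-standardised score or position-corrected B-score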
Mac1 fbg inh – inhibitors of CD11b/CD18 adhesion to fibrinogen, primary screen, K562 cells, luminescence. Integrin beta-2 (Homo sapiens) + Integrin alpha-M (Homo sapiens), P05107+P11215. AID 1497, 2009. inhibition, % at 10 µM. ATPlite luminescence; Mn2+ added to activate the integrin. 93,000 compounds, 0.54% hits;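 active = primary inhibition of 50% or more at 10 µM, then 40% or more on retest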
Mac1 fbg enh – enhancers of CD11b/CD18 adhesion to fibrinogen, primary screen, K562 cells, luminescence; Integrin beta-2 (Homo sapiens) + Integrin alpha-M (Homo sapiens), P05107+P11215; 93,000 compounds, 0.07% hits; activation, % at 10 µM; ATPlite luminescence;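 active = 10 µM primary screen giving 50% or more activity, confirmed by 40% or more on retest at that dose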
MRP reversal – reversal of MRP1-mediated doxorubicin resistance, primary screen, H69AR cells, doxorubicin co-treatment; differential viability (reversal), % at 10 µM; 85,000 compounds, 0.04% hits; H69AR cells + 2 uM doxorubicin, CellTiter-Glo, 72 h;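 active = viability drop by adding the cancer drug above about 55%, with treated viability meeting a 40% cutoff, limit read from the data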;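 also: viability without doxorubicin minus viability with 2 µM doxorubicin for each compound; larger differential means the compound sensitizes cells more to doxorubicin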
Pyk2 oligo antag – antagonists of Pyk2 self-association, primary screen, Q293 cells, FERM NanoBiT luminescence, HTS; Protein-tyrosine kinase 2-beta (Homo sapiens), Q14289; stronger effect = lower value; z-score (the deposit names both 25 µM and 10 µM); 99,000 compounds, 0.83% hits; AID 1347419, 2020;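 active = Z-score of -3 or lower, scaled per plate to the spread of control and sample wells; inactive = z-score above -3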;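 also: negative z-score means lost luminescence so less FERM oligomerization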
Target sequence (Q14289 whole entry, looked up): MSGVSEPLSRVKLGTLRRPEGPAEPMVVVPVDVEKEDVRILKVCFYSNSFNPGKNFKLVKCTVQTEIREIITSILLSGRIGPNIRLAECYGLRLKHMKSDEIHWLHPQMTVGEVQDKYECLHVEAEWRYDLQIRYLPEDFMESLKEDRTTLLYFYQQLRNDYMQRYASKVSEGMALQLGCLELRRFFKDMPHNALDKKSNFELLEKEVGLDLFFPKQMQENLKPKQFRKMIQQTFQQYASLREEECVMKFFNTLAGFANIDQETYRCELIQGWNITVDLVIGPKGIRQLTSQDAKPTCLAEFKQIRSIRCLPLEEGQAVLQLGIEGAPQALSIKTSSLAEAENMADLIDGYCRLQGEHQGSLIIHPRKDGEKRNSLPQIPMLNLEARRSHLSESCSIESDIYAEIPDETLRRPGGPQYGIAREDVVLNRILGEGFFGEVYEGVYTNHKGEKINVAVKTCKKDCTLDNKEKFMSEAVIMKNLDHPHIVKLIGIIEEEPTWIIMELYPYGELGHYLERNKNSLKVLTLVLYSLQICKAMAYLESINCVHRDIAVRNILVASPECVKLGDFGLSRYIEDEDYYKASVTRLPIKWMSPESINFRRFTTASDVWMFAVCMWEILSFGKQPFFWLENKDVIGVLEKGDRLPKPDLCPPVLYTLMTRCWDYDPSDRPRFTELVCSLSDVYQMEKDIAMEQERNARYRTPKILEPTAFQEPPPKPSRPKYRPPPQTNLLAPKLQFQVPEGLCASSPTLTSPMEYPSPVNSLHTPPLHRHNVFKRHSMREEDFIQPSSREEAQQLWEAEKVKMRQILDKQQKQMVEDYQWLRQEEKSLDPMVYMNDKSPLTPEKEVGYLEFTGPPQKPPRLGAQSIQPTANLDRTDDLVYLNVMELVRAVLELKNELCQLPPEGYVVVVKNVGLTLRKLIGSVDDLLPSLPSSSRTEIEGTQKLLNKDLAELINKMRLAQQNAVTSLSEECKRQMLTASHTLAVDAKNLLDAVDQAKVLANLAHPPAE
* marks the source's active call; other numbers are inactive results; . = no result given.

SMILES	MRP-1 activ	Cav32 inh	Mac1 fbg inh	Mac1 fbg enh	MRP reversal	Pyk2 oligo antag
ON=Cc1cccn1-c1ccccc1	-1	0.18	-8	-1	1	-0.29
COCC(C)n1c(C)cc(C(=O)COC(=O)c2c(C)nn(-c3ccccc3)c2C)c1C (stereo unspecified)	-1	-2.3	-4	1	-2	-1.1
CN(C)/C=c1\sc2c(C#N)cc(C(=O)c3ccc(Br)cc3)n2c1=O	-1	-6.9*	-41	5	9	-1.1
COc1ccc(-n2c(COc3ccccc3)nnc2SCC(N)=O)cc1	0	0.52	-16	-3	-17	-0.13
CC(Sc1ccc(Cl)cc1)C(=O)Nc1ccc(S(=O)(=O)N2CCOCC2)cc1 (stereo unspecified)	-2	-5.1*	.	.	-16	-1.2
O=S(=O)(Nc1ccc(S(=O)(=O)N2CCCCC2)cc1)c1ccc(Br)s1	1	-5.4*	91*	-11	-14	-1.4
Cc1oc(-c2cccc(Cl)c2)nc1CN1CCC(C(=O)NCc2cccnc2)CC1	-1	1.1	18	-5	6	2.5
CC(C)CC(=O)Nc1cc(NC(=O)CC(C)C)cc(C(=O)NC(C)(C)C)c1	0	0.98	5	-10	20	-0.69
O=C(c1cnn2c(C(F)F)cc(-c3ccccc3)nc12)N1CCCc2ccccc21	-1	-0.12	-29	4	-13	-0.48
COc1cc(NS(=O)(=O)c2ccc(C)cc2)ccc1-n1cnnn1	6.3*	-0.0043	-2	1	-8	-0.42
O=C(Nc1cccc(Cl)c1)N(Cc1nc2ccccc2c(=O)[nH]1)C1CCCC1	-3	-6*	23	3	-7	0.3
S=c1nc[nH]c2c1[nH]c1ccccc12	-4	1.4	-35	5	.	0.57
Cc1cc(C)cc(NC(=O)c2ccc(S(=O)(=O)C(F)F)cc2)c1	1	.	-7	7	.	.
Cc1nc(N[C@@H](Cc2c[nH]c3ccccc23)C(=O)O)c2oc3ccccc3c2n1	-4	.	.	.	-5	.
Cc1c(C(=O)NN2CCCCC2)nn(-c2ccc(Cl)cc2Cl)c1-c1ccc(I)cc1	.	-4.9*	.	.	.	.
O=C(CSc1nnc(COc2ccccc2)n1-c1ccccc1)c1ccccc1	-4	-6.1*	-2	1	8	-0.73
O=C(Nc1nnc(C2CC2)s1)c1cc(-c2ccccc2)nn1-c1ccccc1	0	.	8	-5	-11	-3.2*
Cc1ccc(NC(=O)C(=O)Nc2ccccn2)cc1	2	.	.	.	.	.
O=C1c2cccnc2C(=O)N1Cc1ccccc1	-3	-0.67	.	.	0	.
Cc1ccc(/C(O)=C2\C(=O)C(=O)N(c3cc(C)on3)C2c2cccc(Cl)c2)cc1 (stereo unspecified)	-1	-3.1*	12	-2	-9	-2.3
COc1ccccc1NC(=S)c1ccccc1	-2	.	.	.	.	.
COc1ccccc1N1CCN(Cc2nc(N)nc(Nc3ccc(C)c(Cl)c3)n2)CC1	-2	-5.7*	-3	8	.	-1.2
CC(C)NC(C(=O)Nc1cc(Cl)cc(Cl)c1)c1ccccc1 (stereo unspecified)	-2	-4.6*	17	-1	.	-0.16
CC1(C)CC2CC(C)(CN2C(=O)COC(=O)c2ccc(Cl)c(N)c2)C1 (stereo unspecified)	0	-6.4*	-5	-3	3	0.95
N#CC1=C(N)N(c2ccc(Br)cc2)C2=C(C(=O)CCC2)C1c1cccnc1 (stereo unspecified)	-5	.	5	-3	59*	-1.3
SMILES	MRP-1 activ	Cav32 inh	Mac1 fbg inh	Mac1 fbg enh	MRP reversal	Pyk2 oligo antag
CCN(CC)C(c1ccc(C)cc1)c1nnnn1C1CCCCC1 (stereo unspecified)	-1	-2.1	-10	1	-11	0.29
COC(=O)C(Cc1ccccc1)NC(=O)COc1ccc(C(C)(C)C)cc1 (stereo unspecified)	-2	-6.1*	48	0	10	-0.69
Cc1ccccc1Nc1nc(N)nc(CSc2nc3ccccc3c(=O)n2C)n1	-3	0.37	10	-1	6	-3.1*
O=C(c1ccco1)N(CC1CCCO1)c1nc(-c2ccccc2)cs1 (stereo unspecified)	-2	-3.1*	1	10	-33	-2
Cc1cccc(-n2nnc(C(=O)NC3CCCc4ccccc43)c2N)c1 (stereo unspecified)	-2	-6.6*	.	.	-48	-0.56
CCOc1ccccc1Nc1nc(N)nc(CN(C)C2CCCCC2)n1	-4	0.092	11	-7	80*	-0.38
O=C1c2cccc3c(N4CCCCC4)ccc(c23)C(=O)N1c1ccc(Cl)cn1	.	.	.	.	3	.
CN(C(=O)CSc1nnc(Nc2ccccc2)s1)c1c(N)n(Cc2ccccc2)c(=O)[nH]c1=O	-1	.	7	-4	.	0.05
c1ccc(COn2nnc3ccccc32)c(COn2nnc3ccccc32)c1	0	-4.8*	4	1	3	-1.9
CCC(=O)NC(Nc1sc2c(c1C(=O)OC)CCN(C)C2)(C(F)(F)F)C(F)(F)F	-1	1.4	.	.	-17	0.85
Cn1c(=O)c2c(nc(NCc3ccco3)n2C/C=C/c2ccccc2)n(C)c1=O	1	-1.5	0	-2	-1	-3*
CCCN(CCC)c1nc2ccccc2nc1C(C#N)C(=O)OC(C)COC (stereo unspecified)	-4	-7.7*	.	.	-1	.
O=C(COc1cccc(Cl)c1)NNC(=S)Nc1ccccc1	-1	.	2	10	.	.
Cc1cc(S(=O)(=O)N2CCOCC2)ccc1F	-1	0.096	-2	2	-6	0.15
Cn1ncc(Cl)c1C(=O)N/N=C/c1ccccn1	-1	.	.	.	.	0.58
Cc1noc(/C=C/N(C)C)c1S(=O)(=O)N1CCCC(C(=O)NCc2ccc(Cl)cc2)C1 (stereo unspecified)	4.9*	0.07	-16	-2	11	-0.08
COCCn1nnnc1CN1CCC(O)(c2cccc(C(F)(F)F)c2)CC1	0	0.16	-8	-1	15	-0.31
COC(=O)C1=CNC=C(C(=O)OC)C1c1ccccc1Cl	-3	-0.32	-6	-2	.	-2.1
CC(O)c1nc2ccc(Cc3ccc4nc(C(C)O)[nH]c4c3)cc2[nH]1 (stereo unspecified)	-1	-0.42	3	1	7	-0.48
COc1ccc(S(=O)(=O)NCc2ccco2)c2ccccc12	-5	-4.2*	0	3	-14	0.04
